In PubChem BioAssay:

System: XIP peptide (Xip251-270)
Assay: small-molecule binders of XIP peptide, primary screen, biochemical, small-molecule microarray, fluorescence 635/667 nm, 0.5 µg/mL protein (AID 1183)
Conditions: small-molecule microarray binding, fluorescence 635 nm; higher = more signal

Structure (SMILES)	composite z-score
COc1ccc(O[C@H]2C=C[C@@H](c3ccccc3)O[C@@H]2CON=C(C)C)cc1	0.267
COc1cccc([C@H]2Oc3ccc(OC)cc3C(=NO[C@@H]3O[C@H](COC(C)=O)[C@@H](OC(C)=O)[C@H](OC(C)=O)[C@H]3OC(C)=O)[C@@H]2O)c1	-0.172
CCCCC#C[C@@H]1C=C[C@H](Oc2ccc(C(=O)OC)cc2)[C@@H](COC(=O)OCC)O1	0.522
CCC(=O)[C@@]1(O)C(=O)N2C(=C3C(=O)OCC[C@@H]31)N(Cc1ccccc1)C(C)=C(C(=O)OC)[C@H]2c1ccccc1	0.177
C[C@H]1Cc2c(COc3ccccc3)nc3c(c2CO1)CN(CCOc1ccccc1)CC3	0.692
CCOC(=O)NN=C1C[C@@H](O)[C@@H](O)[C@@H]2[C@@H]3C(=O)N(Cc4ccc5c(c4)OCO5)C(=O)[C@@H]3CC[C@H]12	-0.437
COc1cccc([C@H]2Oc3ccc(OC)cc3C(=NO[C@@H](C)c3cn([C@H](CO)Cc4ccccc4)nn3)[C@@H]2O)c1	0.502
CO[C@@H]1COC(=O)[C@H](CCSC)NC(=O)CC=C[C@@H](C)COC(=O)CCC[C@H]1C	0.929
CO[C@@H]1COC(=O)CC=C[C@@H](C)[C@H](OC)COC(=O)[C@@H](C)COC(=O)CC=C[C@H]1C	-0.497
Cc1cc2c(nc1C)CCCCN2CC(C)ON=C1[C@H]2CCn3c(=O)n(-c4ccccc4)c(=O)n3[C@H]2[C@H](O)[C@@H]2O[C@H]12 (stereo partly specified)	0.7
CCOC(=O)NN=C1C[C@@H](O)[C@@H](O)[C@@H]2[C@@H]3C(=O)N(c4cccc(Oc5ccccc5)c4)C(=O)[C@@H]3CC[C@@H]12	0.651
COc1ccc(COC(=O)NN=C2C[C@@H](O)[C@@H](O)[C@@H]3[C@@H]4C(=O)N(c5cccc(Oc6ccccc6)c5)C(=O)[C@@H]4CC[C@@H]23)cc1	-0.206
COC(=O)[C@H](C)NC(=O)CCC1CC(OC(=O)NCc2ccc3c(c2)OCO3)CC2(CCCC(COC(=O)NCC(c3ccccc3)c3ccccc3)O2)O1 (stereo partly specified)	0.699
CO[C@H]1COC(=O)[C@H](C)NC(=O)[C@@H](C)COC(=O)[C@H]2CCCN2C(=O)CC=C[C@H]1C	-0.143
O=C1[C@H]2[C@H]3[C@H](O)[C@H](O)CC(=NO[C@@H]4O[C@H](CO)[C@@H](O)[C@H](O)[C@H]4O)[C@H]3CC[C@H]2C(=O)N1c1cccc(Oc2ccccc2)c1	0.538
CC(=O)OC[C@H]1O[C@H](C#Cc2ccccc2)C=C[C@@H]1OC(C)=O	0.823
COc1ccc(C#C[C@@H]2C=C[C@H](OC(C)=O)[C@@H](COC(C)=O)O2)cc1	0.443
CC(=O)Nc1ccc([C@@H]2N[C@H](C(=O)O)CC[C@H]2C)cc1	0.119

Structure (SMILES)	composite z-score
COC(=O)CC=C[C@@H](C)[C@@H]1C=C[C@H](O)[C@@H](CO)O1	-0.518
CC(=O)OC[C@H]1O[C@@H](ON=C(C)CCN2CCCc3nc(C)c(C)cc32)[C@H](OC(C)=O)[C@@H](OC(C)=O)[C@@H]1OC(C)=O	0.667
CCOC(=O)[C@H](CC(C)C)NC(=O)CCC1CC(OC(=O)NCCc2ccc(F)cc2)CC2(CCCC(COC(=O)NCCC(C)C)O2)O1 (stereo partly specified)	-0.228
CC(C)(C)N1C(=O)[C@H]2[C@H]3[C@H](O)[C@H](O)CC(=O)[C@@H]3CC[C@H]2C1=O	0.419
CC(=O)OC[C@H]1O[C@H](CCON=C2[C@H]3CCn4c(=O)n(-c5ccccc5)c(=O)n4[C@H]3[C@H](O)[C@@H]3O[C@H]23)C=C[C@@H]1OC(C)=O	-0.325
CC(C)CON=C1C[C@@H](O)[C@@H](O)[C@@H]2[C@@H]3C(=O)N(C(C)(C)C)C(=O)[C@@H]3CC[C@H]12	0.494
O=C(NN=C1C[C@@H](O)[C@@H](O)[C@@H]2[C@@H]3C(=O)N(Cc4ccccc4)C(=O)[C@@H]3CC[C@@H]12)OCc1ccccc1	-0.36
CCc1cc2c(nc1CC)CCN(CCC(C)=NO[C@@H](C)c1cn([C@H](CO)Cc3ccccc3)nn1)C2	0.704
CC[C@@H](c1ccccc1)n1c(=O)n2n(c1=O)[C@H]1[C@H](O)[C@@H]3O[C@@H]3C(=O)[C@H]1CC2	0.0999
CCOC(=O)[C@H](CC(C)C)NC(=O)CCC1CC(OC(=O)NCc2cccc3ccccc23)CC2(CCCC(COC(=O)NCCC(C)C)O2)O1 (stereo partly specified)	0.434
COC(=O)[C@@H]1CC[C@@H](C)[C@H](c2ccc(Br)cc2)N1	0.0425
C#CCCCON=C1C[C@@H](O)[C@@H](O)[C@@H]2[C@@H]3C(=O)N(C(C)(C)C)C(=O)[C@@H]3CC[C@@H]12	0.109
Cc1cc2c(nc1C)CCCCN2CC(C)ON=C[C@@H](C)[C@H](OCc1ccccc1)C(C)C (stereo partly specified)	-0.0948
CC(C)=NOC[C@@H](C)[C@H](OCc1ccccc1)C(C)C	0.177
CCOC(=O)[C@H](Cc1ccccc1)NC(=O)CCC1CC(OC(=O)NCCc2ccc(F)cc2)CC2(CCCC(COC(=O)NCCCN3CCCC3=O)O2)O1 (stereo partly specified)	0.701
O=C1CCCC(C2=CCCCC2=O)C1 (stereo unspecified)	0.0997
CCOC(=O)[C@H](Cc1ccccc1)NC(=O)CCC1CC(OC(=O)NCc2ccc3c(c2)OCO3)CC2(CCCC(COC(=O)NCCC(C)C)O2)O1 (stereo partly specified)	0.18
O=C1[C@H]2[C@H]3[C@H](O)[C@H](O)CC(=NOCc4ccccc4)[C@@H]3CC[C@H]2C(=O)N1Cc1ccc2c(c1)OCO2	0.2
